Results from paper PMC5540273 (PLoS ONE, 2017).
Like-named read-outs stand apart in the source and are kept apart here.

What was measured:
Settings in all cases: n = 1
BMPR1A = system: BMPR1A
BMPR1B = system: BMPR1B
BMPR2 = system: BMPR2
BMX = system: BMX
BRAF = system: BRAF
BRK = system: T1, BRK
T1 construct: gene PTK6

BRSK1 = system: BRSK1
BRSK2 = system: BRSK2
BTK = system: BTK
BUB1 = system: BUB1
CAMK1B = system: CAMK1B
CAMK1D = system: CAMK1D
CAMK1G = system: CAMK1G
CAMK1 = system: CAMK1
CAMK2A = system: CAMK2A
CAMK2B = system: CAMK2B
CAMK2D = system: CAMK2D
CAMK2G = system: CAMK2G
CAMK4 = system: CAMK4
CAMKK1 = system: CAMKK1
[1] = concentration: 1 μM, replicates: in singlicate
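Note: KINOMEscan kinase panel screen.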

Cc1c(Cn2ccn3c(=O)cc(N4CCOCC4)nc23)cccc1C(F)(F)F [GSK2289044]
%Inh (BMPR1A; [1]): 0% | %Inh (BMPR1B; [1]): 0% | %Inh (BMPR2; [1]): 0% | %Inh (BMX; [1]): 38% | %Inh (BRAF; [1]): 0% | %Inh (BRK; [1]): 0% | %Inh (BRSK1; [1]): 0% | %Inh (BRSK2; [1]): 0% | %Inh (BTK; [1]): 0% | %Inh (BUB1; [1]): 0% | %Inh (CAMK1B; [1]): 0% | %Inh (CAMK1D; [1]): 7% | %Inh (CAMK1G; [1]): 13% | %Inh (CAMK1; [1]): 0% | %Inh (CAMK2A; [1]): 83% | %Inh (CAMK2B; [1]): 79% | %Inh (CAMK2D; [1]): 18% | %Inh (CAMK2G; [1]): 32% | %Inh (CAMK4; [1]): 5% | %Inh (CAMKK1; [1]): 9%

Cl.Oc1ccc(-c2nc(-c3ccccc3)[nH]c2-c2ccncc2)cc1 [SB-428218]
%Inh (BMPR1A; [1]): 0% | %Inh (BMPR1B; [1]): 0% | %Inh (BMPR2; [1]): 20% | %Inh (BMX; [1]): 0% | %Inh (BRAF; [1]): 60% | %Inh (BRK; [1]): 26% | %Inh (BRSK1; [1]): 0% | %Inh (BRSK2; [1]): 0% | %Inh (BTK; [1]): 21% | %Inh (BUB1; [1]): 93% | %Inh (CAMK1B; [1]): 24% | %Inh (CAMK1D; [1]): 0% | %Inh (CAMK1G; [1]): 2% | %Inh (CAMK1; [1]): 2% | %Inh (CAMK2A; [1]): 0% | %Inh (CAMK2B; [1]): 0% | %Inh (CAMK2D; [1]): 9% | %Inh (CAMK2G; [1]): 29% | %Inh (CAMK4; [1]): 0% | %Inh (CAMKK1; [1]): 18%

Nc1nc(-c2nccs2)c(-c2ccnc3ccccc23)s1 [GW693542]
%Inh (BMPR1A; [1]): 14% | %Inh (BMPR1B; [1]): 10% | %Inh (BMPR2; [1]): 9% | %Inh (BMX; [1]): 0% | %Inh (BRAF; [1]): 0% | %Inh (BRK; [1]): 3% | %Inh (BRSK1; [1]): 11% | %Inh (BRSK2; [1]): 0% | %Inh (BTK; [1]): 0% | %Inh (BUB1; [1]): 47% | %Inh (CAMK1B; [1]): 7% | %Inh (CAMK1D; [1]): 27% | %Inh (CAMK1G; [1]): 0% | %Inh (CAMK1; [1]): 30% | %Inh (CAMK2A; [1]): 0% | %Inh (CAMK2B; [1]): 0% | %Inh (CAMK2D; [1]): 0% | %Inh (CAMK2G; [1]): 13% | %Inh (CAMK4; [1]): 0% | %Inh (CAMKK1; [1]): 6%

Cc1ccc(NC(=O)Nc2cccc(C(F)(F)F)c2)cc1 [GSK955403]
%Inh (BMPR1A; 1 µM): 94.6% | %Inh (BMPR1B; 1 µM): 0% | %Inh (BMPR2; 1 µM): 1% | %Inh (BMX; 1 µM): 0% | %Inh (BRAF; 1 µM): 0% | %Inh (BRK; 1 µM): 0% | %Inh (BRSK1; 1 µM): 0% | %Inh (BRSK2; 1 µM): 0% | %Inh (BTK; 1 µM): 0% | %Inh (BUB1; 1 µM): 0% | %Inh (CAMK1B; 1 µM): 0% | %Inh (CAMK1D; 1 µM): 25% | %Inh (CAMK1G; 1 µM): 10% | %Inh (CAMK1; 1 µM): 7% | %Inh (CAMK2A; 1 µM): 32% | %Inh (CAMK2B; 1 µM): 25% | %Inh (CAMK2D; 1 µM): 8% | %Inh (CAMK2G; 1 µM): 4% | %Inh (CAMK4; 1 µM): 5% | %Inh (CAMKK1; 1 µM): 9%

Cc1cc(NCC(c2ccccc2)c2ccccc2)nc(NCc2ccc(C(F)(F)F)cc2)n1 [GW497681]
%Inh (BMPR1A; [1]): 0% | %Inh (BMPR1B; [1]): 0% | %Inh (BMPR2; [1]): 14% | %Inh (BMX; [1]): 18% | %Inh (BRAF; [1]): 0% | %Inh (BRK; [1]): 2% | %Inh (BRSK1; [1]): 0% | %Inh (BRSK2; [1]): 0% | %Inh (BTK; [1]): 0% | %Inh (BUB1; [1]): 35% | %Inh (CAMK1B; [1]): 0% | %Inh (CAMK1D; [1]): 17% | %Inh (CAMK1G; [1]): 3% | %Inh (CAMK1; [1]): 12% | %Inh (CAMK2A; [1]): 0% | %Inh (CAMK2B; [1]): 0% | %Inh (CAMK2D; [1]): 13% | %Inh (CAMK2G; [1]): 25% | %Inh (CAMK4; [1]): 0% | %Inh (CAMKK1; [1]): 5%

O=C(Nc1n[nH]c2nc(-c3nccs3)c(Br)cc12)C1CC1 [SB-742251]
%Inh (BMPR1A; [1]): 0% | %Inh (BMPR1B; [1]): 0% | %Inh (BMPR2; [1]): 63% | %Inh (BMX; [1]): 0% | %Inh (BRAF; [1]): 13% | %Inh (BRK; [1]): 2% | %Inh (BRSK1; [1]): 95.3% | %Inh (BRSK2; [1]): 90% | %Inh (BTK; [1]): 26% | %Inh (BUB1; [1]): 48% | %Inh (CAMK1B; [1]): 19% | %Inh (CAMK1D; [1]): 0% | %Inh (CAMK1G; [1]): 0% | %Inh (CAMK1; [1]): 0% | %Inh (CAMK2A; [1]): 0% | %Inh (CAMK2B; [1]): 0% | %Inh (CAMK2D; [1]): 0% | %Inh (CAMK2G; [1]): 0% | %Inh (CAMK4; [1]): 0% | %Inh (CAMKK1; [1]): 0%

Fc1cc(Cl)ccc1Nc1ccnc2cc(-c3ccc(CN4CCCCC4)o3)ccc12 [GW560116]
%Inh (BMPR1A; [1]): 0% | %Inh (BMPR1B; [1]): 0% | %Inh (BMPR2; [1]): 0% | %Inh (BMX; [1]): 0% | %Inh (BRAF; [1]): 0% | %Inh (BRK; [1]): 14% | %Inh (BRSK1; [1]): 2% | %Inh (BRSK2; [1]): 0% | %Inh (BTK; [1]): 0% | %Inh (BUB1; [1]): 26% | %Inh (CAMK1B; [1]): 0% | %Inh (CAMK1D; [1]): 8% | %Inh (CAMK1G; [1]): 0% | %Inh (CAMK1; [1]): 3% | %Inh (CAMK2A; [1]): 0% | %Inh (CAMK2B; [1]): 0% | %Inh (CAMK2D; [1]): 8% | %Inh (CAMK2G; [1]): 26% | %Inh (CAMK4; [1]): 0% | %Inh (CAMKK1; [1]): 4%
